Several values for one entry are separate records, joined by “and”; a condition that tells them apart may be missing. Identical values can stand only once. In all, about 5,500 compounds went through this assay and about 2,000 (36%) were called active. Inconclusive results (about 18%) are left out. Cut-off read from the data, not from the text of the source: active = normalized growth mostly below about 0.91 (no sharp cut-off); inconclusive = no clear call, values can overlap the other calls; inactive = mostly above about 0.92. The list shows a part of the results.
Experiment: chemical genetic growth profiling, strain panel (AID 1159580);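 note: tested at 20 µM; growth read once vehicle control cultures reached saturation at 30 °C; 1 = growth at the plate median or of vehicle wells; lower values mean less growth of the strain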
Settings: growth OD

Measured: normalized growth

O=C1c2ccccc2C(=O)C1c1ccccc1
inactive: S. cerevisiae deletion strains, locus YKL085W, strain MDH1 (second series), stronger effect = lower value 0.994 | S. cerevisiae deletion strains, locus YKL085W, strain MDH1, stronger effect = lower value 0.994 | S. cerevisiae deletion strains, locus YKL160W, strain elf1, stronger effect = lower value 1 | S. cerevisiae deletion strains, locus YKL190W, strain CNB1, stronger effect = lower value 1 | S. cerevisiae deletion strains, locus YKR001C, strain vps1, stronger effect = lower value 1.01 | S. cerevisiae deletion strains, locus YKR026C, strain gcn3, stronger effect = lower value 0.976 | S. cerevisiae deletion strains, locus YKR091W, strain srl3, stronger effect = lower value 0.997 | S. cerevisiae deletion strains, locus YLL001W, strain dnm1, stronger effect = lower value 1 | S. cerevisiae deletion strains, locus YLL026W, stronger effect = lower value 0.993 | S. cerevisiae deletion strains, locus YLL041C, strain sdh2, stronger effect = lower value 1 | S. cerevisiae deletion strains, locus YLR027C, strain aat2, stronger effect = lower value 0.998 | S. cerevisiae deletion strains, locus YLR039C, strain RIC1, stronger effect = lower value 0.983 and 0.913 | S. cerevisiae deletion strains, locus YLR058C, strain SHM2, stronger effect = lower value 1.01 | S. cerevisiae deletion strains, locus YLR085C, strain ARP6, stronger effect = lower value 0.972 | S. cerevisiae deletion strains, locus YLR102C, strain apc9, stronger effect = lower value 1.01 | S. cerevisiae deletion strains, locus YLR113W, strain HOG1, stronger effect = lower value 0.934 | S. cerevisiae deletion strains, locus YLR221C, strain rsa3, stronger effect = lower value 1 | S. cerevisiae deletion strains, locus YLR258W, strain gsy2, stronger effect = lower value 1.02 | S. cerevisiae deletion strains, locus YLR262C, strain YPT6 (second series), stronger effect = lower value 1 | S. cerevisiae deletion strains, locus YLR262C, strain YPT6, stronger effect = lower value 0.967 and 0.909 | S. cerevisiae deletion strains, locus YLR268W, strain sec22, stronger effect = lower value 1.03 | S. cerevisiae deletion strains, locus YLR320W, strain mms22, stronger effect = lower value 1.01 | S. cerevisiae deletion strains, locus YLR330W, strain CHS5, stronger effect = lower value 0.999 | S. cerevisiae deletion strains, locus YLR342W, strain FKS1 (second series), stronger effect = lower value 1.01 | S. cerevisiae deletion strains, locus YLR342W, strain FKS1, stronger effect = lower value 0.998 | S. cerevisiae deletion strains, locus YLR357W, strain rsc2, stronger effect = lower value 1.03 | S. cerevisiae deletion strains, locus YLR370C, strain arc18, stronger effect = lower value 1 | S. cerevisiae deletion strains, locus YLR371W, strain rom2, stronger effect = lower value 1.01 | S. cerevisiae deletion strains, locus YLR384C, strain iki3, stronger effect = lower value 1 | S. cerevisiae deletion strains, locus YLR418C, strain cdc73, stronger effect = lower value 0.98 | S. cerevisiae deletion strains, locus YML016C, strain PPZ1, stronger effect = lower value 1 | S. cerevisiae deletion strains, locus YML032C, strain rad52, stronger effect = lower value 1.01 | S. cerevisiae deletion strains, locus YML094W, strain GIM5, stronger effect = lower value 0.945 | S. cerevisiae deletion strains, locus YML120C, strain ndi1, stronger effect = lower value 1.01 | S. cerevisiae deletion strains, locus YML124C, strain tub3, stronger effect = lower value 1.01 | S. cerevisiae deletion strains, locus YMR058W, strain fet3, stronger effect = lower value 0.999 | S. cerevisiae deletion strains, locus YMR078C, strain ctf18, stronger effect = lower value 1.01 | S. cerevisiae deletion strains, locus YMR125W, strain sto1, stronger effect = lower value 0.995 | S. cerevisiae deletion strains, locus YMR129W, stronger effect = lower value 0.992 | S. cerevisiae deletion strains, locus YMR205C, strain PFK2, stronger effect = lower value 1.01 | S. cerevisiae deletion strains, locus YMR219W, strain ESC1, stronger effect = lower value 0.954 | S. cerevisiae deletion strains, locus YMR223W, strain ubp8, stronger effect = lower value 1 | S. cerevisiae deletion strains, locus YMR231W, strain pep5, stronger effect = lower value 1 | S. cerevisiae deletion strains, locus YMR263W, strain SAP30, stronger effect = lower value 1.01 | S. cerevisiae deletion strains, locus YMR307W, strain GAS1, stronger effect = lower value 1.01 | S. cerevisiae deletion strains, locus YNL067W, strain RPL9B, stronger effect = lower value 0.999 | S. cerevisiae deletion strains, locus YNL071W, strain lat1, stronger effect = lower value 1 | S. cerevisiae deletion strains, locus YNL128W, strain TEP1, stronger effect = lower value 1.02 | S. cerevisiae deletion strains, locus YNL153C, strain GIM3, stronger effect = lower value 0.996 and 0.979 | S. cerevisiae deletion strains, locus YNL183C, strain NPR1, stronger effect = lower value 0.939 | S. cerevisiae deletion strains, locus YNL209W, strain ssb2, stronger effect = lower value 1.01 | S. cerevisiae deletion strains, locus YNL233W, strain BNI4, stronger effect = lower value 1 | S. cerevisiae deletion strains, locus YNL248C, strain rpa49, stronger effect = lower value 1 | S. cerevisiae deletion strains, locus YNL250W, strain rad50, stronger effect = lower value 0.989 | S. cerevisiae deletion strains, locus YNL271C, strain bni1, stronger effect = lower value 1 | S. cerevisiae deletion strains, locus YNL298W, strain CLA4 (second series), stronger effect = lower value 0.968 | S. cerevisiae deletion strains, locus YNL298W, strain CLA4, stronger effect = lower value 0.994 | S. cerevisiae deletion strains, locus YNL307C, strain MCK1, stronger effect = lower value 1 | S. cerevisiae deletion strains, locus YNL322C, strain KRE1 (second series), stronger effect = lower value 1 | S. cerevisiae deletion strains, locus YNL322C, strain KRE1, stronger effect = lower value 1 and 0.969 | S. cerevisiae deletion strains, locus YNR030W, strain Alg12, stronger effect = lower value 0.969 | S. cerevisiae deletion strains, locus YNR049C, strain mso1, stronger effect = lower value 0.998 | S. cerevisiae deletion strains, locus YNR052C, strain pop2, stronger effect = lower value 1.01 | S. cerevisiae deletion strains, locus YOL006C, strain TOP1, stronger effect = lower value 0.964 | S. cerevisiae deletion strains, locus YOL012C, strain htz1 0.826 | S. cerevisiae deletion strains, locus YOL147C, strain pex11, stronger effect = lower value 1.01 | S. cerevisiae deletion strains, locus YOR001W, strain rrp6, stronger effect = lower value 1.01 | S. cerevisiae deletion strains, locus YOR061W, strain CKA2, stronger effect = lower value 1 | S. cerevisiae deletion strains, locus YOR069W, strain VPS5, stronger effect = lower value 1 | S. cerevisiae deletion strains, locus YOR070C, strain gyp1, stronger effect = lower value 0.996 | S. cerevisiae deletion strains, locus YOR080W, strain dia2, stronger effect = lower value 1 | S. cerevisiae deletion strains, locus YOR083W, strain WHI5, stronger effect = lower value 0.999 | S. cerevisiae deletion strains, locus YOR106W, strain vam3, stronger effect = lower value 1.01 | S. cerevisiae deletion strains, locus YOR136W, strain idh2, stronger effect = lower value 1.01 | S. cerevisiae deletion strains, locus YOR144C, strain elg1, stronger effect = lower value 1 | S. cerevisiae deletion strains, locus YOR184W, strain ser1, stronger effect = lower value 1.02 | S. cerevisiae deletion strains, locus YOR231W, strain MKK1, stronger effect = lower value 0.992 | S. cerevisiae deletion strains, locus YOR265W, strain rbl2, stronger effect = lower value 0.995 | S. cerevisiae deletion strains, locus YOR270C, strain vph1, stronger effect = lower value 1.01 | S. cerevisiae deletion strains, locus YOR290C, strain snf2, stronger effect = lower value 0.997 | S. cerevisiae deletion strains, locus YOR316C, strain cot1, stronger effect = lower value 1.01 | S. cerevisiae deletion strains, locus YPL051W, strain arl3, stronger effect = lower value 1 | S. cerevisiae deletion strains, locus YPL055C, strain LGE1, stronger effect = lower value 1 and 0.972 | S. cerevisiae deletion strains, locus YPL078C, strain atp4, stronger effect = lower value 1 | S. cerevisiae deletion strains, locus YPL106C, strain sse1, stronger effect = lower value 1.01 | S. cerevisiae deletion strains, locus YPL240C, strain hsp82, stronger effect = lower value 1 | S. cerevisiae deletion strains, locus YPL256C, strain CLN2, stronger effect = lower value 0.917 | S. cerevisiae deletion strains, locus YPR119W, strain clb2, stronger effect = lower value 1.01 | S. cerevisiae deletion strains, locus YPR135W, strain CTF4, stronger effect = lower value 0.934 | S. cerevisiae deletion strains, locus YPR141C, strain kar3, stronger effect = lower value 0.987 | S. cerevisiae deletion strains, locus YPR163C, strain tif3, stronger effect = lower value 1.01 | S. cerevisiae deletion strains, locus YPR167C, strain met16, stronger effect = lower value 1.01 | S. cerevisiae deletion strains, strain wtn01, stronger effect = lower value 1.01 | S. cerevisiae strains, strain wild type, stronger effect = lower value 0.999 and 0.961
active: S. cerevisiae deletion strains, locus YLR058C, strain SHM2 (second series), stronger effect = lower value 0.932 | S. cerevisiae deletion strains, locus YPL241C, strain CIN2, stronger effect = lower value 1.21 [resistant]

From PubChem BioAssay AID1159580 (chemical genetic matrix, 2015)
